# Measured values: PubChem BioAssay (NCATS)
# Results filed as inconclusive are left out. Entries that show only a call come without a potency. Unmarked numbers belong to inactive results. Calls of active or inactive are those of the source. Calls come from the whole dose curve; as a rule, active = well fitted inhibition curve with a large enough effect; inconclusive = small, poorly fitted or top-dose-only effect; inactive = flat fitted curve, though single readings scatter.
# Experiment: P-glycoprotein substrates identified in KB-8-5-11 adenocarcinoma cell line, qHTS therapeutic library screen (AID 1346987); note: nearly all actives have a fitted effect of over 65% in size
# Conditions: KB-8-5-11 (P-gp overexpressing) viability, CellTiter-Glo, 72 h; series mostly up to 44.5 µM
# In short: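 Compounds are pinned in dose-response onto KB-8-5-11 cells (500 cells/well, colchicine-free medium) and left 72 h at 37 degree C. CellTiter-Glo luminescence then yields AC50 values.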
SMILES,Potency,"activity change, negative = cytotoxicity",outcome
COC(=O)[C@H](c1ccccc1Cl)N1CCC2SC(=O)C=C2C1 (some centres not stated),inactive,,
C[C@@H]1CC[C@]2(C(=O)O[C@@H]3O[C@H](CO[C@@H]4O[C@H](CO)[C@@H](O[C@@H]5O[C@@H](C)[C@H](O)[C@@H](O)[C@H]5O)[C@H](O)[C@H]4O)[C@@H](O)[C@H](O)[C@H]3O)CC[C@]3(C)C(=CCC4[C@@]5(C)C[C@@H](O)[C@H](O)[C@@](C)(CO)C5CC[C@]43C)C2[C@H]1C (some centres not stated),,2.95% [at 9.29 µM],
CC1CCC2(C)CCC3(C)C(=CCC4C5(C)CCC(O)C(C)(C(=O)O)C5CCC43C)C2C1C (configuration not stated),inactive,,
CN[C@H](CNC(=O)N1CCC[C@@H]([C@@H](OCCNC(=O)OC)c2cccc(Cl)c2)C1)C[C@H]1CCCOC1,inactive,,
CCOc1ccc(-c2nn3ncccc3c2-c2ccc(S(C)(=O)=O)cc2)cc1,inactive,,
CC(=O)OCC1=CCC2C(C)(C)CCCC2(C)C12CCC(C)(CC(=O)O)O2 (configuration not stated),inactive,,
CC1(CO)CCCC2(C)C1C(OC(=O)c1ccccc1)CC1C(=O)OCC12O (configuration not stated),inactive,,
CC1=C[C@H]2[C@@H](CC1=O)[C@H](C)C[C@H](O)[C@H]2C(C)C,inactive,,
CC1(C)CC[C@]2(C(=O)O[C@@H]3O[C@H](CO[C@@H]4O[C@H](CO)[C@@H](O)[C@H](O)[C@H]4O)[C@@H](O)[C@H](O[C@@H]4O[C@H](CO)[C@@H](O)[C@H](O)[C@H]4O)[C@H]3O)[C@H](O)C[C@]3(C)C(=CCC4[C@@]5(C)CC[C@H](O[C@@H]6OC[C@@H](O)[C@H](O)[C@H]6O)[C@@](C)(C(=O)O)C5CC[C@]43C)[C@@H]2C1 (some centres not stated),,,inactive [at 9.29 µM]
CCC(=O)N1CCc2cc(OC)c(O)cc2C1,inactive,,
N#Cc1cc(-c2n[nH]c(-c3ccncc3)n2)ccn1,inactive,,
COc1cc(-c2ccc(O)cc2)c(OC)c(O)c1C1=CC(=O)OC1CC(=O)O (configuration not stated),inactive,,
COc1ccc([C@H]2OC[C@H]3[C@@H]2CO[C@@H]3c2ccc(O[C@@H]3O[C@H](CO)C(O)[C@H](O)[C@H]3O)c(OC)c2)cc1OC (some centres not stated),inactive,,
O=C(OCC1OC(Oc2ccc(O)cc2COC(=O)C2(O)C(O)CCC(=O)C2OC(=O)C2C=CCC2)C(OC(=O)C2C=CCC2)C(O)C1O)C1C=CCC1 (configuration not stated),inactive,,
CC(C)C(O)(CO)CCO[C@@H]1O[C@H](CO[C@H]2OC[C@](O)(CO)[C@H]2O)[C@@H](O)[C@H](O)[C@H]1O (some centres not stated),inactive,,
OC[C@@]1(O)CO[C@H](OC[C@H]2O[C@@H](OC(CCCCc3ccc(O)cc3)CCc3ccc(O)cc3)[C@H](O[C@H]3OC[C@](O)(CO)[C@H]3O)[C@@H](O)[C@@H]2O)[C@@H]1O (some centres not stated),inactive,,
CC1(C)CC[C@]2(C(=O)OC3OC(CO)C(O)C(O)C3O)CC[C@]3(C)C(=CCC4[C@@]5(C)C[C@@H](O)[C@H](OC6OC(C(=O)O)C(O)C(O)C6O)C(C)(C)C5CC[C@]43C)[C@@H]2C1 (some centres not stated),,8.55% [at 9.29 µM],
COc1ccc2c(c1)C=C1Cn3c-2c(C2CCCCC2)c2ccc(cc23)C(=O)NS(=O)(=O)N(C)CCOCCN(C)C1=O,inactive,,
CC[C@H]1OC(=O)[C@H](C)C(=O)[C@H](C)[C@@H](OC2O[C@H](C)C[C@H](N(C)C)[C@H]2O)[C@@H](C)C[C@@H](C)C(=O)/C=C/[C@]1(C)O (some centres not stated),inactive,,
COc1c2c(c(C)c3c1C(=O)OC3)OC1(C)CC(O)C34OC(OC)(CC(O)C3(C)C1C2)OC4(C)C (configuration not stated),inactive,,
CC(C)=CCC[C@](C)(O[C@@H]1O[C@H](CO[C@@H]2OC[C@H](O)[C@H](O)[C@H]2O)[C@@H](O)[C@H](O)[C@H]1O)[C@H]1CC[C@]2(C)[C@@H]1[C@H](O)C[C@@H]1[C@@]3(C)CC[C@H](O[C@@H]4O[C@H](CO)[C@@H](O)[C@H](O)[C@H]4O[C@@H]4O[C@H](CO)[C@@H](O)[C@H](O)[C@H]4O)C(C)(C)[C@@H]3CC[C@]12C,inactive,,
CC1OC(O[C@@H]2[C@@H](O)[C@H](OC(=O)[C@]34CCC(C)(C)C[C@H]3C3=CCC5[C@@]6(C)CC[C@H](O[C@@H]7O[C@H](C(=O)O)[C@@H](O)[C@H](O[C@@H]8OC[C@@H](O)[C@H](O)[C@H]8O)[C@H]7O[C@@H]7O[C@H](CO)[C@H](O)[C@H](O)[C@H]7O)[C@@](C)(C=O)C6CC[C@@]5(C)[C@]3(C)C[C@H]4O)O[C@H](C)[C@@H]2OC2OC(C)C(OC3OCC(O)C(O)C3O)C(O)C2O)C(O)C(O)C1O (some centres not stated),,,inactive [at 9.29 µM]
